Assay results published in PubChem BioAssay AID602412 (Johns Hopkins Ion Channel Center, 2012).
This is one part of the list. Activity calls are given as the source filed them.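 The calls were made as follows: active = calcium signal rise, corrected for plate position, at least 3 library SD high, with starting brightness within 5 such deviations; inactive = the rest.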

Biological target: Mas-related G-protein coupled receptor member X1 (Homo sapiens) (UniProt Q96LB2)
Test: activators of human MrgX1 calcium signaling – HEK293 cells, Fluo-4 calcium flux, confirmation (AID 602412)
Conditions: MrgX1-HEK293, Fluo-4 calcium fluorescence, FDSS; at 10 µM; hits give high values

Mas-related G-protein coupled receptor member X1 (Homo sapiens), sequence (Q96LB2 whole entry, looked up): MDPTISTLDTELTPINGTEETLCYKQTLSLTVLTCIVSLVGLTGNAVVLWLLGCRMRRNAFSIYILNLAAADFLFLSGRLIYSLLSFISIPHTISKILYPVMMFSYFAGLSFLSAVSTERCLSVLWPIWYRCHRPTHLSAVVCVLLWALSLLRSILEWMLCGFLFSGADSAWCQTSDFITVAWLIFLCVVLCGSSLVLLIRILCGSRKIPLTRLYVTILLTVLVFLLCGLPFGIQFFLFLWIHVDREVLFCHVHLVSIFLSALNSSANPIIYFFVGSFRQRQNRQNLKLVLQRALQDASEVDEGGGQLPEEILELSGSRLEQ

For `CCCCC(=O)N/N=C/c1c(O)n(CC)c(=S)n(CC)c1=O`, the activation was 372% (active).
